Active and inactive are the calls of the source. How the source made its calls: active means hit-call score of the fitted dose curve at least 0.9, where 1 is the maximum; inconclusive means response in the unintended direction; inactive means score below 0.9.
molecular target: Estrogen receptor beta (Homo sapiens) (UniProt Q92731); assay: OT_ER_ERbERb_1440: Odyssey Thera (OT) 24-hour HEK293T Protein-Complementation Assay for Estrogen Receptor-beta/-beta Homodimer (AID 2283380);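 further: scored as signal increase over DMSO baseline for both agonists and antagonists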
Method: OT_ER_ERbERb_1440 is a cell-based assay that uses HEK293T, a human kidney cell line, with measurements taken at 24 hours after chemical dosing in a 384-well plate.OT_ER_ERbERb_1440 is one of one assay component(s) measured or calculated from the OT_ER_ERbERb_1440 assay. It is designed to make measurements of protein fragment complementation, a form of binding reporter, as detected with fluorescence intensity signals by Protein-fragment Complementation technology.Data from the assay component OT_ER_ERbERb_1440 was analyzed into 1 assay endpoint. This assay endpoint, OT_ER_ERbERb_1440, was analyzed in the positive analysis fitting direction relative to DMSO as the negative control and baseline of activity. Using a type of binding reporter, measures of receptor for gain-of-signal activity can be used to understand the binding at the pathway-level as they relate to the gene ESR2. Furthermore, this assay endpoint can be referred to as a primary readout, because the performed assay has only produced 1 assay endpoint. To generalize the intended target to other relatable targets, this assay endpoint is annotated to the nuclear receptor intended target family, where the subfamily is steroidal.
Protein-fragment complementation assay, or PCA, is a method for the identification and quantification of protein-protein interactions. In the PCA, the proteins of interest ("bait" and "prey") are each covalently linked to fragments of a third protein (e.g. DHFR, which acts as a "reporter"). Interaction between the bait and the prey proteins brings the fragments of the reporter protein in close proximity to allow them to form a functional reporter protein whose activity can be measured. The OT ER beta / ER beta assay is a homodimer PCA of the ligand binding domain (LBD; amino acids 310-547) of human ER beta stably expressed in HEK293T cells. […] Cells are fixed in 4 percent formaldehyde and stained with Draq5 (BioStatus) to identify cells prior to signal detection. Fluorescent signal in the basal state of the assay is very low and is primarily punctuate and cytoplasmic. Modulation of this assay is quantified as an increase in mean fluorescence intensity in the nucleus (for agonists) or in the nucleus and cytoplasm (antagonists) relative to vehicle controls, and can be quantified on a high content imaging device or a laser scanning cytometer. The latter instrument is favored for this assay because of the rapid mode of data acquisition, the ability to acquire data from the entire cell population in a well (as opposed to a fraction of the well on the high content devices) and the larger dynamic range typically achieved with this instrument. To assess sensitivity of the ER beta/ER beta LBD assay to ligand, cells were treated with the ER agonist 17- beta-estradiol (E2) in 10-point concentration- response format for 24 hours and monitored response on a laser scanning plate cytometer (Acumen eX3; TTP Lab Tech).

Estrogen receptor beta (Homo sapiens), sequence (Q92731 whole entry, looked up, the tested form may be a part): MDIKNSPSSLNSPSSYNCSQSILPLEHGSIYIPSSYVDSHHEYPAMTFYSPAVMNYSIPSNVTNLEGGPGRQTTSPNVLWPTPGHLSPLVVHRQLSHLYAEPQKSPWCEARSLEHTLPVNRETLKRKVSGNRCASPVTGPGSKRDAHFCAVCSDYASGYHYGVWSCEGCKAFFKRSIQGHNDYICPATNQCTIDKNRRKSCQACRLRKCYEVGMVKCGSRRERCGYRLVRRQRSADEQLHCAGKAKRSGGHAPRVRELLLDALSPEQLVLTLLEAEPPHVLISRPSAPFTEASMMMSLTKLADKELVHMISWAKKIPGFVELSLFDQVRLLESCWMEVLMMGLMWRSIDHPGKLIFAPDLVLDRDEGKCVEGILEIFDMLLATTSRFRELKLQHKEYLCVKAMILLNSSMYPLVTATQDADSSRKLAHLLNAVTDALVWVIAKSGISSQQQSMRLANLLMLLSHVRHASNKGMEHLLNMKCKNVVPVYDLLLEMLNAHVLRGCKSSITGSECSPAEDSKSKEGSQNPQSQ

Compound	outcome	AC50
COC(=O)C(C)Oc1ccc(Oc2ncc(C(F)(F)F)cc2Cl)cc1 (stereo not given)	inactive	–
CCCCCCCCCO	inactive	–
CC(C)N(c1ccccc1)C(C)C	inactive	–
CCOCC(C)O (stereo not given)	inactive	–
CN(C)C(=O)Nc1ccccc1	inactive	–
COc1ccccc1O	inactive	–
CCC(C)C1CCCCC1=O (stereo not given)	inactive	–
CC(O)CN (stereo not given)	inactive	–
CCCCN(CCCC)CCCCCCN(CCCC)CCCC	inactive	–
CCC(C)(CCCC(C)C)OC(C)=O (stereo not given)	inactive	–
CCCC1CCC(=O)CC1	inactive	–
[O-]/[N+](=N\O)c1ccccc1	inactive	–
CN1CCc2cccc3c2[C@H]1Cc1ccc(O)c(O)c1-3	inactive	–
CCCCCCCCCCCCN1CCOCC1	inactive	–
CCNC(=S)NCC	inactive	–
CCCCCCCCCCOC(=O)c1ccccc1C(=O)OCCCCCCCC	inactive	–
CCCCC/C=C\C=C\C(=O)OCC	–	12.5 µM (active)
CCCCCCC(C)O (stereo not given)	inactive	–
CC(=O)OC(C)(C)C	inactive	–
CCCO[Si](OCCC)(OCCC)OCCC	inactive	–

Compound	outcome	AC50
CC(=O)C1=C(C)[C@@H]2C[C@@]3(C1)[C@H](C)CC[C@H]3C2(C)C	–	12.7 µM (active)
O=C(O)CS	inactive	–
CCCCC(CC)COCCO (stereo not given)	inactive	–
CC(C)CCCC(C)(C)O	inactive	–
CC(=O)Nc1cc(S(=O)(=O)O)cc2cc(S(=O)(=O)O)c(N=Nc3ccccc3)c(O)c12	inactive	–
Cc1cccc(O)c1	inactive	–
NC(=O)c1cccnc1	inactive	–
CCCCCCCCCCO[C@@H]1O[C@H](CO)[C@@H](O)[C@H](O)[C@H]1O	inactive	–
CC(CCO)CC(C)(C)C (stereo not given)	–	39 µM (active)
COC(=O)c1cccc(C(=O)OC)c1	inactive	–
CC(=O)CC(=O)N(C)C	inactive	–
COc1cc(OC)c2ccc(=O)oc2c1	inactive	–
CCCCCC(=O)O[C@]1(C(C)=O)CC[C@H]2[C@@H]3CCC4=CC(=O)CC[C@]4(C)[C@H]3CC[C@@]21C	–	12.6 µM (active)
CCC(C)(C)C1CCC(OC)CC1 (stereo not given)	inactive	–
CCCCOCCOCCO	inactive	–
CCCCCCOc1ccc(O)cc1	–	12 µM (active)
CC(=O)OC/C=C(C)/C=C/C=C(C)/C=C/C1=C(C)CCCC1(C)C	inactive	–
CCCCCC1CCC(=O)O1 (stereo not given)	inactive	–
O=C(OCc1ccccc1)c1ccccc1O	–	49.7 µM (active)
OC[C@H]1O[C@@H](O[C@H]2[C@H](O)[C@@H](O)[C@H](O)O[C@@H]2CO)[C@H](O)[C@@H](O)[C@H]1O	inactive	–

Source: PubChem BioAssay (EPA / NIEHS)
